The record followed here is PubChem BioAssay (NCI).

Among the test systems are SK-MEL-2 melanoma; EKVX NSCLC; SN12C renal; UO-31 renal; TK-10 renal; ACHN renal; CAKI-1 renal; A498 renal; CCRF-CEM leukemia; RPMI-8226 leukemia; OVCAR-8 ovarian; OVCAR-5 ovarian; OVCAR-4 ovarian; SK-OV-3 ovarian; IGROV1 ovarian; OVCAR-3 ovarian; HS 578T breast; NCI/ADR-RES ovarian; SR leukemia; MOLT-4 leukemia.
Test in all cases: NCI-60 one-dose screen, 48 h (100 = growth as untreated, 0 = no growth, -100 = all killed)
What all share (settings): 10 µM unless noted

The panel holds about 83,000 compounds, 20% with a hit somewhere; the sample as a whole holds those more often.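 Note: values are percent growth. 100 is the growth of untreated cells, values between 100 and 0 indicate rising inhibition; between -100 and 0 indicates cell death.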 Values without a mark were called inactive. Active and inactive are the calls of the source. Rule for the calls: active = growth percent below 10; inactive = the rest.

Consider `CCOC(=O)Nc1ccc2nc(N3CCCCCC3)sc2c1`, for which the growth in the experiment on SK-MEL-2 melanoma is 36.8%; in the experiment with EKVX NSCLC it was 59.9%; in the experiment with SN12C renal, 44.2%; with UO-31 renal, 39.2%; in the experiment on TK-10 renal it was 51.1%; in the experiment on ACHN renal it was 61.9%. Also, the growth in the experiment on CAKI-1 renal is 27.2%; with A498 renal it was 54.7%; in the experiment with CCRF-CEM leukemia, 16.7%; in the experiment on RPMI-8226 leukemia, 19.5%; in the experiment with OVCAR-8 ovarian, 32.7%; in the experiment on OVCAR-5 ovarian it was 65.7%. The growth is 57.5% in the experiment with OVCAR-4 ovarian; 5.7% (active) in the experiment on SK-OV-3 ovarian; 49.8% in the experiment on IGROV1 ovarian; -20.5% (active) in the experiment on OVCAR-3 ovarian; 43.7% with HS 578T breast; 0.974% (active) in the experiment on NCI/ADR-RES ovarian.

On to `C=CC(=O)N1CN(C(=O)C=C)CN(C(=O)C=C)C1`, for which the growth in the experiment on SK-MEL-2 melanoma is 110%; with EKVX NSCLC, 108%; in the experiment with SN12C renal it was 95.2%; in the experiment with UO-31 renal, 55.2%; in the experiment with TK-10 renal, -11.4% (active); with ACHN renal, 22.4%. The growth is 3.54% (active) with CAKI-1 renal; 106% in the experiment on A498 renal; 10.1% with CCRF-CEM leukemia; 25.3% in the experiment on SR leukemia; 84.6% in the experiment on RPMI-8226 leukemia; 62.4% in the experiment on OVCAR-8 ovarian. Moreover, the growth in the experiment with OVCAR-5 ovarian is 109%; with SK-OV-3 ovarian, 99%; in the experiment with IGROV1 ovarian it was 56.8%; in the experiment on OVCAR-3 ovarian, 4.76% (active); with HS 578T breast it was 71.8%.

For the compound `Cc1cc(C#Cc2ccc(C(C)(C)C)cc2)ccc1-n1c(/C=C/c2c(Cl)cccc2Cl)nc2ccccc2c1=O`, the growth was 120% in the experiment with SK-MEL-2 melanoma; 89.9% with EKVX NSCLC; 104% in the experiment with SN12C renal; 77.2% in the experiment on UO-31 renal; 99.1% with TK-10 renal; 96.2% in the experiment on ACHN renal. Moreover, the growth with CAKI-1 renal is 83.9%; in the experiment with A498 renal, 104%; in the experiment on CCRF-CEM leukemia, 95.9%; in the experiment with SR leukemia it was 88.1%; with RPMI-8226 leukemia, 91.5%; in the experiment with OVCAR-8 ovarian, 115%. Besides, the growth in the experiment on OVCAR-5 ovarian was 106%; in the experiment with OVCAR-4 ovarian it was 134%; in the experiment with SK-OV-3 ovarian it was 106%; with IGROV1 ovarian, 103%; in the experiment with OVCAR-3 ovarian, 94.3%; with NCI/ADR-RES ovarian, 103%.

`CC1=CCC2C1CC=C(C)C(CC[C@H]1[C@@](C)(O)CCC3OC(C)(C)[C@H](OC(=O)c4ccccc4)CC[C@@]31C)C2(C)C` (some centres undefined): the growth was 81.3% in the experiment with SK-MEL-2 melanoma; 69.6% with EKVX NSCLC; 80.6% with SN12C renal; 80.8% in the experiment with UO-31 renal; 97.5% with TK-10 renal; 94.1% in the experiment with ACHN renal. Besides, the growth in the experiment on CAKI-1 renal is 67.7%; in the experiment on A498 renal, 110%; in the experiment on CCRF-CEM leukemia it was 99.6%; with OVCAR-8 ovarian, 87.4%; in the experiment with OVCAR-5 ovarian it was 100%; in the experiment on OVCAR-4 ovarian, 71.5%. Moreover, the growth was 93.8% in the experiment on SK-OV-3 ovarian; 102% in the experiment on IGROV1 ovarian; 72.8% with OVCAR-3 ovarian; 110% in the experiment with HS 578T breast; 95% with NCI/ADR-RES ovarian.

As to `O=C(O)CSc1ccc(NCc2oc(CO)cc(=O)c2O)cc1`, the growth was 119% with SK-MEL-2 melanoma; 106% in the experiment on EKVX NSCLC; 98.2% in the experiment on SN12C renal; 80% with UO-31 renal; 111% in the experiment with TK-10 renal; 97.3% in the experiment on ACHN renal. Moreover, the growth is 98.4% with CAKI-1 renal; 106% in the experiment on A498 renal; 88.3% with MOLT-4 leukemia; 81.8% in the experiment on SR leukemia; 102% in the experiment with OVCAR-8 ovarian; 102% with OVCAR-5 ovarian. Further, the growth is 103% in the experiment with OVCAR-4 ovarian; 98.7% in the experiment with SK-OV-3 ovarian; 105% in the experiment with IGROV1 ovarian; 110% in the experiment on OVCAR-3 ovarian; 90.9% in the experiment on HS 578T breast; 94.3% in the experiment with NCI/ADR-RES ovarian.

`S=C(Nc1ccc(Cl)cc1)Nc1ccc(Cl)cc1` (tested in a mixture with another compound): the growth was -32.7% (active) with SK-MEL-2 melanoma; -4.98% (active) in the experiment with EKVX NSCLC; 11.1% in the experiment on SN12C renal; -5.47% (active) in the experiment with UO-31 renal; 1.45% (active) in the experiment on TK-10 renal; 3.54% (active) in the experiment with ACHN renal. Also, the growth with CAKI-1 renal was -20.3% (active); in the experiment with A498 renal, -8.63% (active); in the experiment with MOLT-4 leukemia it was 15.3%; with SR leukemia, 5.29% (active); in the experiment with RPMI-8226 leukemia, 9.87% (active); in the experiment with OVCAR-8 ovarian, 1.13% (active). In addition, the growth with OVCAR-5 ovarian was 12.5%; with OVCAR-4 ovarian it was 10.5%; in the experiment on SK-OV-3 ovarian, -0.571% (active); in the experiment with IGROV1 ovarian, 16.2%; with OVCAR-3 ovarian, 5.45% (active); with HS 578T breast, 17.4%.

Consider `CCOC(=O)c1cc(N)nc2ccccc12`, for which the growth in the experiment on SK-MEL-2 melanoma was 99.9%; with EKVX NSCLC, 108%; in the experiment on SN12C renal, 109%; in the experiment with UO-31 renal, 103%; with TK-10 renal, 106%; with ACHN renal it was 105%. The growth in the experiment with CAKI-1 renal was 102%; in the experiment on A498 renal, 95%; in the experiment on MOLT-4 leukemia, 100%; in the experiment on SR leukemia it was 102%; in the experiment with RPMI-8226 leukemia, 106%; with OVCAR-8 ovarian it was 108%. For the same compound, the growth was 109% with OVCAR-4 ovarian; 101% with SK-OV-3 ovarian; 120% in the experiment with IGROV1 ovarian; 109% in the experiment on OVCAR-3 ovarian; 82.7% with HS 578T breast; 104% in the experiment with NCI/ADR-RES ovarian.

Consider `O=C(NCCN1CCCC1)n1cc(-c2ccncc2)c(-c2cc(O)cc(Cl)c2)n1`, for which the growth with SK-MEL-2 melanoma was 90.8%; in the experiment with EKVX NSCLC it was 119%; in the experiment with SN12C renal it was 82.5%; in the experiment with UO-31 renal, 100%; with TK-10 renal, 78.6%; in the experiment with ACHN renal, 82.2%. Further, the growth is 109% in the experiment with CAKI-1 renal; 103% in the experiment with A498 renal; 85.7% with CCRF-CEM leukemia; 49.6% in the experiment with SR leukemia; 77.8% in the experiment with OVCAR-8 ovarian; 113% in the experiment on OVCAR-5 ovarian. In addition, the growth was 118% in the experiment on OVCAR-4 ovarian; 86.1% with SK-OV-3 ovarian; 109% in the experiment with IGROV1 ovarian; 116% in the experiment on OVCAR-3 ovarian; 99.6% in the experiment on HS 578T breast.

Turning to `CCCCCCCCCCCC1=NC(C)(C)CN1CC(C)O` (centres undefined), the growth was 63.4% in the experiment with SK-MEL-2 melanoma; 68.8% with EKVX NSCLC; 69.8% with SN12C renal; 47.6% in the experiment on UO-31 renal; 91.7% with TK-10 renal; 80.2% in the experiment on ACHN renal. In addition, the growth in the experiment with CAKI-1 renal was 69.8%; with A498 renal, 99.8%; in the experiment with CCRF-CEM leukemia, 25.5%; with SR leukemia it was -61.4% (active); in the experiment on OVCAR-8 ovarian, 81.7%; in the experiment with OVCAR-5 ovarian it was 92.5%. Besides, the growth was 70.2% with OVCAR-4 ovarian; 82.6% in the experiment with SK-OV-3 ovarian; 30% in the experiment with IGROV1 ovarian; 73.9% in the experiment with OVCAR-3 ovarian; 71.6% with HS 578T breast; 87% with NCI/ADR-RES ovarian.
